Screening data (PubChem)
TIM10 inh: growth inhibitors of isogenic TIM10 control yeast, primary screen, counter-screen for tim10-1 yeast inhibitor project, luminescence, uHTS. S. cerevisiae TIM10 strain growth, BacTiter-Glo luminescence, 24 h. inhibition, % at 10 µM. 1.4% of 330,000 active;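 active means inhibition of 40% or more at the single tested concentration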;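 further: wild-type TIM10 isogenic control strain grown at permissive 25 °C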
PfHsp90 yeast 2: growth inhibition of PfHsp90-expressing yeast, primary screen, antimalarial PfHsp90 inhibitor project, S. cerevisiae, BacTiter-Glo luminescence, single point, set 2; BacTiter-Glo ATP, 48 h; yeast lacking PDR1 and PDR3 efflux regulators; inhibition, % at 9.4 µM; 0.32% of 310,000 active; AID 504621, 2011;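 active means every replicate shows inhibition above about 80%, whatever the replicate mean, limit read from the data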
NLRP3 yeast inh: NALP3 inflammasome inhibitors in reconstituted yeast, primary screen, luminescence, uHTS. inhibition, % at 10 µM. 0.39% of 330,000 active. AID 2825, 2010. Yeast reconstituted NLRP3/ASC/caspase-1, beta-gal luminescence, 24 h;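 active means inhibition of 50% or more; inactive means inhibition below 50%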
SKKanGAS inh: S. pyogenes SKKanGAS growth inhibitors in kanamycin, primary screen, streptokinase expression inhibitor project, SKKanGAS strain, BacTiter-Glo luminescence; 6 h; inhibition, % at 7.5 µM; 1.3% of 300,000 active; AID 1662, 2009;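 active means mean replicate score, as percent of positive control median, at least 50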;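 further: strain carries kanamycin resistance gene driven by streptokinase promoter and grows in 40 µg/ml kanamycin; loss of luminescence reflects streptokinase promoter inhibition or plain growth inhibition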
tim10-1 inh: growth inhibitors of tim10-1 mutant yeast, primary screen, luminescence, uHTS | S. cerevisiae tim10-1 ts strain growth, BacTiter-Glo, 24 h | inhibition, % at 20 µM | 2.2% of 330,000 active | AID 463190, 2010;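 active means inhibition of at least 40%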;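 further: mutant grown at 25 °C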
tim23-1 inh: growth inhibitors of tim23-1 mutant yeast, primary screen, luminescence, uHTS. S. cerevisiae tim23-1 growth, BacTiter-Glo luminescence, 24 h. inhibition, % at 20 µM. 1.3% of 330,000 active;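 active means growth inhibition of the mutant yeast at or above 50%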;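 further: temperature-sensitive mutant grown at 25 °C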
TIM10 conf: growth inhibitors of wild-type TIM10 yeast, confirmation, counter-screen for tim10-1 synthetic lethality project, single concentration, luminescence, S. cerevisiae; shares compounds with TIM10 inh; S. cerevisiae tim10 strain growth, BacTiter-Glo luminescence, 24 h; inhibition, % at 10 µM; 63% of 4,600 active; AID 463215, 2010;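 active means inhibition of yeast growth at or above a set limit in either of two replicates at 10 µM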; further: this counterscreen used the strain with wild-type TIM10
Each line names hits and unclear results; the compound was inactive in the other large screens (follow-up assays come after a bar, where shown). The list is not random: actives were taken first. Their share in the collection is about 4.5%.

O=C(NCc1ccc(F)cc1)c1cc2c(s1)CS(=O)(=O)C2	none
COc1ccc2nc3sc(C(=O)NCCCN4CCc5ccccc5C4)cc3cc2c1	TIM10 inh 49 | TIM10 conf 57
Cc1ccc(Cc2cnc(NC(=O)c3ccco3)s2)cc1	none | TIM10 conf 39.9
CCOC(=O)C1=C(C)NC(=S)N(C(C)=O)C1c1ccc(Cl)cc1 (configuration not stated)	TIM10 inh 42 | TIM10 conf 42
O=C1[C@H]2C(c3ccccc3)=NN(c3ccccc3)[C@H]2C(=O)N1c1ccccc1	TIM10 inh 49.2, SKKanGAS inh 88.7 | TIM10 conf 46.4
CN1CCN(S(=O)(=O)c2ccc3c(c2)NC(=O)CS3)CC1	none
Cc1ccc(C2CC(C(F)(F)F)n3ncc(C(=O)NCc4ccco4)c3N2)cc1 (configuration not stated)	TIM10 inh 47.5 (no result: PfHsp90 yeast 2) | TIM10 conf 31.7
Cc1cc(C)c(C(=O)C(C)OC(=O)Cn2cnc3c2c(=O)n(C)c(=O)n3C)cc1C (configuration not stated)	TIM10 inh 58 | TIM10 conf inactive
CCOc1ccc(C(NC(=O)CC)c2c(O)ccc3ccccc23)cc1 (configuration not stated)	none
O=C(Cc1ccc(Cl)cc1)NC(=S)Nc1ccccc1N1CCOCC1	TIM10 inh 41.9 (no result: SKKanGAS inh) | TIM10 conf 34.2
CCN(C(=O)COC(=O)C1=COCCO1)c1c(N)n(Cc2ccccc2)c(=O)[nH]c1=O	none (no result: SKKanGAS inh)
O=C(O)c1ccc(S(=O)(=O)N2CCC(NC(=O)C3CCCCC3)CC2)cc1	none
O=C(NCCc1ccccc1)c1ccc(S(=O)(=O)N2CCCC2)cc1	TIM10 inh 62 (no result: SKKanGAS inh) | TIM10 conf inactive
Cc1nc(Nc2ccc3c(c2)OCCO3)c2oc3ccccc3c2n1	TIM10 inh 40 | TIM10 conf inactive
CC(=O)Nc1ccc(C(=O)N/N=C/c2cc(Br)cc(Br)c2O)cc1	TIM10 inh 52 | TIM10 conf 31
CSc1ccccc1NC(=O)CN(C)C(=O)c1c(C)nn(Cc2ccccc2)c1C	none (no result: SKKanGAS inh)
Cc1c(C(=O)NC(=S)Nc2ccccc2N2CCCC2)cccc1[N+](=O)[O-]	TIM10 inh 42.1 | TIM10 conf 31.8
CCc1ccccc1NC(=O)c1ccc([N+](=O)[O-])s1	TIM10 inh 49.9 | TIM10 conf 43.0
Cc1ccc(CSc2nnc(-c3ccncc3)n2N)cc1	TIM10 inh 41.9 (no result: PfHsp90 yeast 2) | TIM10 conf inactive
NNC(=S)Nc1ccc(C(F)(F)F)cc1Cl	TIM10 inh 44, SKKanGAS inh 61 | TIM10 conf inactive
Cc1cc(N/N=C/c2c[nH]c3ccccc23)c2ccccc2n1	TIM10 inh 54 | TIM10 conf 34
COc1cc(OC)cc(-c2nc3ccccc3c(=O)n2OC(=O)c2ccc(C)c(C)c2)c1	TIM10 inh 50 | TIM10 conf inactive
CCOC(=O)c1sc2nc(CSc3ccccc3)nc(N3CCCN(C)CC3)c2c1C	TIM10 inh 41.1 | TIM10 conf inactive
CCC(=O)NC(=S)Nc1cccc(Cl)c1N1CCCCC1	TIM10 inh 47.4 | TIM10 conf 38.2
Cc1ccc(NC(=O)c2ccccc2OCC(=O)Nc2ccccc2F)cc1S(=O)(=O)N(C)C	none (no result: SKKanGAS inh)
Cc1nc(N)sc1-c1csc(Nc2cccc(O)c2)n1	none
Cc1ccc(C)c(NS(=O)(=O)c2ccc(-c3cnc(C4CC4)o3)cc2)c1	none
CC(OC(=O)[C@H](C)NC(=O)c1ccccc1Cl)C(=O)NCc1ccc2c(c1)OCO2 (some centres not stated)	none
CC(=O)Nc1ccc(S(=O)(=O)NCCC(=O)OCc2csc(CC(=O)Nc3ccccc3C)n2)cc1	none
COc1ccc(-c2cc(C3CCN(c4cc(Cl)nc(N)n4)CC3)[nH]n2)cc1	TIM10 inh 42.9 | TIM10 conf inactive
Oc1ccc(Cl)cc1CNc1ccc(Br)cn1	TIM10 inh 47 (no result: PfHsp90 yeast 2) | TIM10 conf inactive
Cn1cc(C(c2ccccn2)c2cn(C)c3ccccc23)c2ccccc21	none
CCOC(=O)N1C(=O)[C@](CC)(c2ccccc2)N1C(=O)OCC	none
